Reference: PubChem BioAssay (Tox21)
Values without a mark were called inactive. Results filed as inconclusive are left out. Entries that show only a call come without a potency. Active and inactive are the calls of the source. Unless noted, the call rests on the fitted dose curve; in most records, active means well fitted curve in the direction sought with a large enough effect in the repeat runs; inconclusive means weak or mixed curves; inactive means no such curve, though single readings can be large; an effect the other way counts as inactive or inconclusive.

Columns and labels:
[1] = qHTS assay to identify small molecule agonists of the hypoxia (HIF-1) signaling pathway - cell viability counter screen (AID 1224844; calls by dose curve; further: nearly all actives have a fitted effect of over 50% in size)
Outline: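 HRE-bla ME-180 cells in medium with 0.5% dialyzed FBS were preincubated 5 hrs at 37C, exposed to compounds for 17 hrs, then viability was read as CellTiter-Glo luminescence after 30 min at room temperature, in the reporter wells.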

[2] = qHTS assay to identify small molecule agonists of H2AX (AID 1224845; active means well fitted activation curve with a large enough effect in the signal ratio in the repeat runs, not every such curve was filed as active; the % refers to the signal ratio)
Outline: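 Phospho-H2AX Ser139 measured by HTRF (ex 320 nm; em 665 and 620 nm) after 24 hr antibody incubation. Compounds, 15 concentrations, 0.76% DMSO, were applied to CHO-K1 cells for 3hr at 37C before lysis.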

[3] = qHTS assay to identify small molecule agonists of H2AX - cell viability counter screen (AID 1224847; calls by dose curve;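 further: wild-type CHO-K1 cells; top concentration of the series differs between compounds; nearly all actives have a fitted effect of over 30% in size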)
Outline: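 For this counter screen, overnight-attached CHO-K1 cells received test compounds (15 concentrations, 0.76% DMSO final); 3 hr later at 37C, CellTiter-Glo reagent was added and luminescence recorded after 30 min at room temperature.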

[4] = qHTS assay to identify small molecule antagonists of the estrogen related receptor (ERR) signaling pathway from Tox21 library (AID 1224848); further: nearly all actives have a fitted effect of over 50% in size; further: potency means the concentration at half of the fitted maximal effect
Outline: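 Reading was by luminescence 30 min after ONE-Glo addition. Before that, ERR cells at 2,000 per well had rested 6 h at 37 C/5% CO2 and then received pin-tooled compounds in DMSO for 18 h at 37 C.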

[5] = qHTS assay to identify small molecule agonists of the estrogen related receptor (ERR) signaling pathway from Tox21 library (AID 1224849; calls by dose curve; further: nearly all actives have a fitted effect of over 15% in size); conditions: ERR reporter cell line, ONE-Glo luciferase, 18 h; at 92.4 µM (top of the series) unless noted
Outline: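 ERR reporter cell line (NTP) seeded, rested 6 h at 37 C/5% CO2, then pinned with Tox21 compounds in DMSO. After 18 h at 37 C, ONE-Glo luciferase luminescence was read following 30 min at room temperature.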

[6] = qHTS RealTime-Glo MT Cell Viability Assay in HepG2 cells - 24 hour (AID 1224867); further: nearly all actives have a fitted effect of over 50% in size
Outline: (§1)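 Viability was tracked continuously by NanoLuc luminescence from prosubstrate reduced by living HepG2 cells, at successive time points over 40 h of compound exposure. Cells with reagent were preincubated 5 h at 37 °C before compound addition.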

[7] = A CellTox Green Cytotoxicity Assay to monitor cytotoxicity in HEK293 cells - 0 hour (AID 1224869); further: nearly all actives have a fitted effect of over 50% in size
Outline: (§2)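 HEK293 cells premixed with CellTox Green dye were seeded at 600 cells/well and left 5 h at 37 C/5% CO2 before pin transfer of 23 nL compound in DMSO. Fluorescence from dye bound to dead-cell DNA was read during 40 h treatment.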

[8] = qHTS RealTime-Glo MT Cell Viability Assay in HepG2 cells - 40 hour (AID 1224870); further: nearly all actives have a fitted effect of over 50% in size
Outline: (§3)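 Real-time viability: cells seeded at 600 per well together with NanoLuc and cell-permeant prosubstrate, compounds added after 5 h incubation. Luminescence tracked at 0, 8, 16, 24, 32 and 40 h of exposure.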

[9] = A CellTox Green Cytotoxicity Assay to monitor cytotoxicity in HEK293 cells - 40 hour (AID 1224871); further: nearly all actives have a fitted effect of over 45% in size
Outline: as §2

[10] = qHTS RealTime-Glo MT Cell Viability Assay in HepG2 cells - 8 hour (AID 1224873); further: nearly all actives have a fitted effect of over 55% in size
Outline: as §3

[11] = A CellTox Green Cytotoxicity Assay to monitor cytotoxicity in HEK293 cells - 24 hour (AID 1224875); further: nearly all actives have a fitted effect of over 45% in size
Outline: as §2

[12] = A CellTox Green Cytotoxicity Assay to monitor cytotoxicity in HepG2 cells - 16 hour (AID 1224876); further: nearly all actives have a fitted effect of over 45% in size
Outline: (§4)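 HepG2 cells were seeded together with the CellTox Green dye at 600 cells/well, left 5 h at 37 C/5% CO2, then given compounds in DMSO. Fluorescence from dye bound to dead-cell DNA was read repeatedly over 40 h of treatment at 37 C.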

[13] = A CellTox Green Cytotoxicity Assay to monitor cytotoxicity in HepG2 cells - 24 hour (AID 1224878); further: nearly all actives have a fitted effect of over 45% in size
Outline: as §4

[14] = A CellTox Green Cytotoxicity Assay to monitor cytotoxicity in HepG2 cells - 40 hour (AID 1224879); further: nearly all actives have a fitted effect of over 40% in size; further: potency means the concentration at half of the fitted maximal effect
Outline: as §4

[15] = qHTS RealTime-Glo MT Cell Viability Assay in HEK293 cells - 0 hour (AID 1224880)
Outline: (§5)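 HEK293 cells mixed with RealTime-Glo reagents (NanoLuc plus cell-permeant prosubstrate) at 600 cells/well, preincubated 5 h at 37 C/5% CO2, then given 23 nL compound in DMSO. Nonlytic luminescence from viable cells was read at 0, 8, 16, 24, 32 and 40 h.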

[16] = qHTS RealTime-Glo MT Cell Viability Assay in HEK293 cells - 16 hour (AID 1224872)
Outline: (§6)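 Viability tracked continuously by luminescence as live cells reduce a prosubstrate for NanoLuc; HEK293 cells preincubated 5 h, compound-treated at 37 C, and read at 0, 8, 16, 24, 32 and 40 h.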

[17] = qHTS RealTime-Glo MT Cell Viability Assay in HEK293 cells - 40 hour (AID 1224874); conditions: RealTime-Glo luminescence; max response: active compounds read low; further: nearly all actives have a fitted effect of over 50% in size
Outline: as §5

[18] = qHTS RealTime-Glo MT Cell Viability Assay in HepG2 cells - 32 hour (AID 1224877); further: nearly all actives have a fitted effect of over 55% in size
Outline: as §1

[19] = qHTS assay to identify small molecule agonists of the hypoxia (HIF-1) signaling pathway (AID 1224846; active means well fitted activation curve with a large enough effect in the signal ratio in the repeat runs, not every such curve was filed as active; the % refers to the signal ratio; further: potency means the concentration at half of the fitted maximal effect)
Outline: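 HRE-bla ME-180 cells (beta-lactamase reporter under hypoxia response element) were plated at 2,000 cells/well in medium with 0.5% dialyzed FBS, rested 5 hrs, then given compounds in DMSO for 17 hrs at 37C, 5% CO2. Reporter induction was read with CCF4-AM FRET substrate.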

[20] = qHTS RealTime-Glo MT Cell Viability Assay in HEK293 cells - 32 hour (AID 1224868)
Outline: as §6

SMILES | Potency [1] | Potency [2] | Potency [3] | Potency [4] | activity change, positive = activation [5] [%] | Potency [6] | Potency [7] | Potency [8] | Potency [9] | Potency [10] | Potency [11] | Potency [12] | Potency [13] | Potency [14] | Potency [15] | Potency [16] | max response [17] [%] | Potency [18] | Potency [19] | Potency [20]
O=C(OCCCCCCOC(=O)c1ccccc1)c1ccccc1 | inactive | inactive | inactive | inactive | 1.59 | inactive | inactive | inactive | inactive | inactive | inactive | inactive | inactive | inactive | inactive |  |  |  |  | 
CCOC(=O)Cc1cccc2ccccc12 | inactive | inactive | inactive | inactive | -0.505 | inactive |  | inactive | inactive |  | inactive |  |  | 21.9 µM (active) | inactive | inactive | -4.39 | inactive |  | 
O=C(O)c1ccc(S(=O)(=O)O)cc1C(=O)O | inactive | inactive | inactive | inactive | -2.89 | inactive | inactive | inactive |  | inactive | inactive |  | inactive | inactive | inactive |  |  |  |  | 
CC(C)=CCC/C(C)=C/CC/C(C)=C/CO | inactive | inactive |  |  |  | inactive | inactive | inactive |  | inactive |  | inactive | inactive |  | inactive |  |  | inactive | inactive | 
CCC(C)(C)CC | inactive | inactive | inactive | inactive | -6.86 | inactive | inactive | inactive | inactive | inactive | inactive | inactive | inactive | inactive | inactive | inactive | -9.85 | inactive |  | inactive
CC[N+]1(CC)CCC(=C(c2ccccc2)c2ccccc2)C1C (stereo not drawn) | inactive | inactive |  |  |  | inactive | inactive | inactive | inactive | inactive | inactive | inactive | inactive | inactive | inactive | inactive |  | inactive | inactive | 
COC(=O)c1ccc(I)cc1S(=O)(=O)NC(=O)Nc1nc(C)nc(OC)n1 | inactive | inactive |  |  |  | inactive | inactive | inactive | inactive |  | inactive |  | inactive | inactive | inactive | inactive | 0.658 | inactive | inactive | 
Cc1oc2c(NC(=O)c3c(Cl)cccc3Cl)cccc2c1C(C)(C)O | inactive | inactive |  | 30.6 µM (active) | -55.8 | inactive |  |  | inactive |  | inactive |  | inactive | 38.9 µM (active) | inactive |  |  |  | 17.4 µM (active) | 
O=C(O)c1ccco1 | inactive | inactive | inactive |  |  |  | inactive | inactive |  | inactive | inactive | inactive | inactive | inactive | inactive | inactive | 9.61 | inactive | inactive | inactive
